The values that follow come from ChEMBL document CHEMBL3988442, “University of Dundee, Small-Polar-MMV Screening Library” (2021).

Among all 69,000 compounds or so, about 950 (1.4%) showed an effect of 50% or more. The sample as a whole holds a higher share of strong results than the screen did.

The test system of this assay is Mycobacterium tuberculosis. The assay can be described thus: Cornell M. t heat shock assay. Note: in the data most compounds retested in dose-response had high values. Type of assay: functional, organism-based. The arrangement: dose or concentration left out as unconfirmed.
As to `Cc1cnn(CCNCc2csc(-c3ccc(C(N)=O)cc3)n2)c1`, the “Percent Effect” value came out at -3.906%.

As for `Cn1ccnc1C(NCc1csc(Br)c1)c1ccccc1` (stereo not given), the “Percent Effect” value was found to be 103.5%.

For `CC(C(=O)N1CCCC1)n1nc(-c2cccs2)cc(N)c1=O` (stereo not given), the “Percent Effect” value is -4.273%.

As to `Clc1ccccc1-c1nc(CNCCn2cccn2)cs1`, the “Percent Effect” value is 54.38%.

On to `CN(C)CCN1C(=O)CCCC12CCCN(Cc1cccs1)C2.O=C(O)C(F)(F)F.O=C(O)C(F)(F)F` (stereo not given), for which the “Percent Effect” value was -7.663%.

In the case of `NC1(c2nc(-c3cccs3)cc(=O)[nH]2)CCCCC1`, the “Percent Effect” value is -38.51%.

On to `Cc1cnn(CC(C)NCc2csc(-c3ccsc3)n2)c1` (stereo not given), for which the “Percent Effect” value was 27.16%.

In the case of `Cc1nc(-n2nc(C3CC3)cc2NC(=O)C(C)C)[nH]c(=O)c1C`, the “Percent Effect” value is 96.45%.

`Cc1ccc(C(=O)N2CC(=O)N(Cc3ccco3)CC(O)C2)cc1` (stereo not given): the “Percent Effect” value came to 34.47%.

As to `Cc1cc(NCCSc2nccn2C)n2ncnc2n1`, the “Percent Effect” value was -35.12%.

Consider `Cc1nc(NC2CC2)c2c(n1)c(C)nn2C`, for which the “Percent Effect” value is given as -10.52%.

For the compound `O=C(CC1CCCC1)N1C[C@H](Oc2cccnc2)[C@H]2OCCC[C@H]21.O=C(O)C(F)(F)F`, the “Percent Effect” value is 0.71%.

Turning to `CC(C)N(C)Cc1nnc2n1CCCN(c1ncccn1)C2.O=C(O)C(F)(F)F`, the “Percent Effect” value was 11.35%.

As to `COc1ccccc1C(=O)NC(c1ccccn1)[C@H]1CC[C@H](CN)CC1` (stereo not given in full), the “Percent Effect” value turned out to be 95.79%.

`CCOc1ccc2nc(CN3CCOC(CN)C3)ccc2c1` (stereo not given): the “Percent Effect” value stood at 16.64%.

As for `CCC[C@]12CN3C[C@](C)(CN(C1)C3c1[nH]c(=O)[nH]c(=O)c1C)C2=O` (stereo not given in full), the “Percent Effect” value is -3.215%.

For the compound `COCC(=O)Nc1nccn1Cc1ccc(Br)cc1`, the “Percent Effect” value worked out at 82.4%.

As to `CCN(CC)c1nc(Nc2cccc(C(=O)O)c2)nc2ccccc12`, the “Percent Effect” value is -2.465%.

Regarding `CC(=O)Nc1nc(CN2CCCC2Cn2cc(C)cn2)cs1` (stereo not given), the “Percent Effect” value turned out to be 69.78%.

On to `CCOCC1CN(CC2CC2)Cc2nn(CC3CC3)cc21.O=C(O)C(F)(F)F` (stereo not given), for which the “Percent Effect” value is on record as 0.05869%.

Consider `Cc1cccn2cc(CN3CCCC(O)C3)nc12` (stereo not given), for which the “Percent Effect” value was -6.265%.

As to `CN(C)C(=O)CC1CC2(CCN(Cc3ccsc3)CC2)c2ccccc21.O=C(O)C(F)(F)F` (stereo not given), the “Percent Effect” value is -34.9%.

Consider `Cc1nc(CN2CCCCC2Cn2cncn2)nc2ccccc12` (stereo not given), for which the “Percent Effect” value was -16.52%.

On to `CN1CC(=O)N(c2ccccc2)CC12CCN(C(=O)c1cccs1)C2.O=C(O)C(F)(F)F` (stereo not given), for which the “Percent Effect” value was -3.603%.

With `O=C(O)C(F)(F)F.O=C(O)C(F)(F)F.O=C1[C@H]2CN(Cc3ccoc3)C[C@H]2CN1CCN1CCCC1`, the “Percent Effect” value is recorded as -10.49%.

Turning to `c1ccc(CCN2CCCC2c2cccc(Nc3nccs3)n2)cc1` (stereo not given), the “Percent Effect” value is reported as 104.9%.

In the case of `O=C(NCc1ccccn1)[C@]12COC[C@H]1CN(Cc1cccnc1)C2.O=C(O)C(F)(F)F.O=C(O)C(F)(F)F.O=C(O)C(F)(F)F`, the “Percent Effect” value is reported as -8.191%.

`Cc1cc(=O)[nH]c(-n2nc(C)c(CCC(=O)Nc3nc(C)cs3)c2C)n1`: the “Percent Effect” value is listed as 95.61%.

For `c1ccc(Oc2ncccc2CNCc2ccccn2)cc1`, the “Percent Effect” value was found to be 69.15%.

As for `O=C(O)C(F)(F)F.O=C(c1ccno1)N1CCc2ncnc(-c3ccncc3)c2CC1`, the “Percent Effect” value was found to be 1.058%.

As to `CCc1ccc(CN2CCCCC2c2n[nH]cc2-c2cc(C)no2)cc1.Cl` (stereo not given), the “Percent Effect” value is 16.34%.

For `Cc1cc(NC(=O)C(C)N2CCCN(c3nccs3)CC2)on1` (stereo not given), the “Percent Effect” value is recorded as 10.96%.

For `O=C(O)C(F)(F)F.O=C(O)C(F)(F)F.c1cncc(N2CCCn3nnc(CN4CCCCC4)c3C2)c1`, the “Percent Effect” value stood at 0.6199%.

For the compound `CNC(=O)[C@H]1C[C@@H]2CN(Cc3csc(C)n3)C[C@@H]2N1S(C)(=O)=O.O=C(O)C(F)(F)F`, the “Percent Effect” value is given as 2.273%.

Regarding `Cc1ccc(Cl)cc1N1CCC(CNC(=O)CC(F)(F)F)C1` (stereo not given), the “Percent Effect” value is on record as 28.09%.

On to `Cc1cc(C)cc(CN2CCC3(CC2)CC(Nc2ncccn2)CO3)c1.O=C(O)C(F)(F)F` (stereo not given), for which the “Percent Effect” value is recorded as -30.68%.

In the case of `Cl.c1cc(CNCc2cccc3c2OCCCO3)cc(Cn2cncn2)c1`, the “Percent Effect” value was determined as -3.738%.

With `OC(CN(Cc1ccccc1)Cc1ccncc1)c1cccs1` (stereo not given), the “Percent Effect” value is recorded as -1.892%.

`COc1ccc(CN(C)CC(O)COCc2ccccc2Cl)c(OC)c1.O=C(O)C(=O)O` (stereo not given): the “Percent Effect” value amounted to 10.76%.

As for `Cc1ccccc1CS(=O)(=O)Cc1nc(C2CC2)no1`, the “Percent Effect” value worked out at 92.63%.

Turning to `COCC1CC2(CCN(c3cccc(C)n3)CC2)CN1C(C)C.O=C(O)C(F)(F)F.O=C(O)C(F)(F)F` (stereo not given), the “Percent Effect” value was determined as 24.58%.

On to `Cc1ccc(N2CCCC3(COCCN(c4ccccn4)C3)C2)nn1.O=C(O)C(F)(F)F` (stereo not given), for which the “Percent Effect” value was -19.77%.

Regarding `CN(C)C(=O)N1CCO[C@@H]2CC(COCc3cccnc3)C[C@H]21.O=C(O)C(F)(F)F` (stereo not given in full), the “Percent Effect” value is reported as 17.51%.

`COCCn1c(-c2cccc(OC)c2)cnc1NC(=O)NCC(C)C`: the “Percent Effect” value is 22.14%.

For the compound `O=C(C1=CCCC1)N1C[C@@H]2COC[C@]2(COc2cccnc2)C1`, the “Percent Effect” value stood at 1.513%.

With `Cc1nc(N2CCC(O)(c3ccccc3)CC2)c2c(C)nn(C)c2n1`, the “Percent Effect” value worked out at 12.95%.

`Cc1ncsc1CN1C[C@H](C(=O)NCC2CC2)[C@@H]2CCO[C@@H]2C1.O=C(O)C(F)(F)F`: the “Percent Effect” value is on record as -4.533%.

On to `CC(C)Cc1cc(NC(=O)c2ccccc2)n(C)n1`, for which the “Percent Effect” value amounted to 19.61%.

`CN1CCN(C)C2(CCN(Cc3ccsc3)CC2)C1=O.O=C(O)C(F)(F)F`: the “Percent Effect” value is on record as -19.83%.

Take `CS(=O)(=O)N1CCC2(CC1)CC(NCC1CC1)c1ccccc12.O=C(O)C(F)(F)F` (stereo not given): the “Percent Effect” value is listed as 1.272%.

Take `Cc1cc(N[C@@H](CO)c2ccccc2)n2nc(C)c(C)c2n1`: the “Percent Effect” value was 11.1%.

On to `CS(=O)(=O)c1nccn1Cc1ccc(C(N)=O)cc1`, for which the “Percent Effect” value was 2.892%.

Consider `c1ccc2sc(N3CCCN(c4ncnc5c4CCNC5)CC3)nc2c1`, for which the “Percent Effect” value was 53.45%.

Consider `CCOCC1CN(Cc2cccnc2)Cc2nn(C)cc21.O=C(O)C(F)(F)F.O=C(O)C(F)(F)F` (stereo not given), for which the “Percent Effect” value is -34.52%.

For the compound `O=C(CCn1cc(Cl)cn1)N1C[C@@H]2CC[C@H](C1)N(Cc1ccccn1)C2`, the “Percent Effect” value was 7.885%.
